Bioassay records (PubChem BioAssay)
Rows were chosen to be rich in hits. Some 19% of all compounds tested hit in one or more screens of this group.
IL-1B inflam inh: qHTS for Inhibitors of Inflammasome Signaling: IL-1-beta AlphaLISA Primary Screen. THP-1 LPS/ATP IL-1B secretion, AlphaLISA, 16 h; active compounds read low. activity change, % at 57.5 µM. 4.7% of 360,000 active. AID 743279, 2014; in the data active means activity change below about -50%; inconclusive means mostly about -30% to -49%; further: on the % scale 0 is the no-effect control and ±100 the full control effect
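THP-1 cells pretreated 1 hr with compounds (up to 57.5 uM final), then stimulated with LPS (250 ng/mL final) plus ATP (1.25 mM final); secreted IL-1B measured by AlphaLISA after 16 hr, decreased signal indicating inhibition.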
TDP1 block: qHTS Assay for Inhibitors of Tyrosyl-DNA Phosphodiesterase (TDP1). Tyrosyl-DNA phosphodiesterase 1 (Homo sapiens), Q9NUW8. recombinant TDP1, AlphaScreen DNA substrate cleavage. Potency, µM (highest dose often 130 µM), for the others: top-dose activity change, negative = inhibition, most hits filed as inhibitors. 0.28% of 350,000 active. AID 485290, 2010; further: potency means the concentration at half of the fitted maximal effect; on the % scale 0 is the no-effect control and ±100 the full control effect; nearly all actives have a fitted effect of over 40% in size
Target sequence (Q9NUW8 whole entry, looked up): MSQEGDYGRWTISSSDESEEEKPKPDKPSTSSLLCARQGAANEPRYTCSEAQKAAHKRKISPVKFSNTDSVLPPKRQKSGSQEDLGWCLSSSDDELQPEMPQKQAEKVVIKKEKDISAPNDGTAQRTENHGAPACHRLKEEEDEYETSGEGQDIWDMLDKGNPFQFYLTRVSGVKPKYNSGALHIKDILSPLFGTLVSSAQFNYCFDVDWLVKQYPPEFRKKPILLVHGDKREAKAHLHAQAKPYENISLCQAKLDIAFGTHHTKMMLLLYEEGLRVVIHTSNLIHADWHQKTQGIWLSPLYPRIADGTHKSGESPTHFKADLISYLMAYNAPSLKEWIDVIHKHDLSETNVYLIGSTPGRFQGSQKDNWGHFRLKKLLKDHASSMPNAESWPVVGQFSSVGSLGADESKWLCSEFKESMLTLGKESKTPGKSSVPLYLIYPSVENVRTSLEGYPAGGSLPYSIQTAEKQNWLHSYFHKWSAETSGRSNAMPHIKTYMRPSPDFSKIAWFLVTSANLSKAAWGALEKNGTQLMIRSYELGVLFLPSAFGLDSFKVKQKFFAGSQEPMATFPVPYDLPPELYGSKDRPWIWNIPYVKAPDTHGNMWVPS
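E. coli-derived human Tdp1, 1 nM final. Cpd preinc 15 min RT; substrate 15 nM final, 5 min RT; AS bead mix 10 ug/ml final, 10 min RT. Signal loss = tyrosine-FITC cleavage. No-enzyme wells = max signal.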
TGFb SMAD3 inh: qHTS for Inhibitors of TGF-b. HepG2 CAGA-GFP TGF-b/SMAD3 reporter, GFP fluorescence, 18 h; TGF-beta stimulated, 500 pg/mL final. Potency, µM (titrated, usually from 46.1 µM), without a hit: top-dose activity, negative = inhibition, actives largely listed as inhibitors. 1.2% of 410,000 active. AID 588855, 2011; further: potency means the concentration at half of the fitted maximal effect; on the % scale 0 is the no-effect control and ±100 the full control effect; nearly all actives have a fitted effect of over 65% in size
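Cell-based qHTS in HEPG2 carrying a CAGA-GFP Smad reporter; compounds added before 500 pg/mL final TGF-beta, 18 h incubation at 37 degrees C, GFP fluorescence quantified per cell by imaging cytometry.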
HepG2 viability: qHTS for Inhibitors of TGF-b: Cytotox Counterscreen | HepG2 CAGA-GFP viability, ATP luminescence, 18 h | Potency, µM (titrated, usually from 46.1 µM), without a hit: top-dose activity change, negative = cytotoxicity, hits mostly cytotoxic | 0.76% of 410,000 active; further: potency means the concentration at half of the fitted maximal effect
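HepG2 CAGA-GFP cells (1000/well, DMEM with 1% FBS) received compound, then TGF-beta at 500 pg/mL final, and were incubated 18 hours at 37 degrees C. Viability was read by CellTiter-Glo luminescence. Media-only wells were set as complete cell-killing and DMSO as no toxicity.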
TDP1 cell CPT: qHTS for Inhibitors of human tyrosyl-DNA phosphodiesterase 1 (TDP1): qHTS in cells in presence of CPT; chicken DT40 Tdp1-/-;hTDP1 cells + 20 nM CPT, ATP luminescence, 48 h; Potency, µM (doses to about 46.2 µM), for inactives: at the highest dose activity change, negative = growth inhibition, usual class: inhibitors; 12% of 420,000 active; further: potency means the concentration at half of the fitted maximal effect; on the % scale 0 is the no-effect control and ±100 the full control effect; nearly all actives have a fitted effect of over 55% in size
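Cell growth measured by CellTiter-Glo luminescence after a minimum 48 h, 37 C compound exposure with 20 nM CPT in Tdp1-knockout DT40 cells stably expressing hTDP1, seeded 400/well; qHTS titration format.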
TDP1 cell noCPT: qHTS for Inhibitors of human tyrosyl-DNA phosphodiesterase 1 (TDP1): qHTS in cells in absence of CPT; 15% of 420,000 active; DT40 Tdp1-/- hTDP1 cells, no CPT, ATP luminescence, 48 h; AID 686978, 2013; Potency, µM (doses to about 46.2 µM), inactives show at the top dose activity change, negative = growth inhibition, most hits filed as inhibitors; further: potency means the concentration at half of the fitted maximal effect; on the % scale 0 is the no-effect control and ±100 the full control effect; nearly all actives have a fitted effect of over 55% in size
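Growth kinetics read by CellTiter-Glo luminescence after ≥48 hr at 37 °C. Cells: DT40 Tdp1-/- stably carrying human TDP1, 400 per well, compound exposure in the absence of CPT (DMSO vehicle).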
An asterisk follows results filed as active; ? = inconclusive; / = no result given; [ ] = another dose, or the depositor's remark. Unless noted, the call rests on the fitted dose curve; in most records, active means well fitted curve in the direction sought with a large enough effect; inconclusive means small, poorly fitted or top-dose-only effect, or another doubt; inactive means no such curve, though single readings can be large; an effect the other way counts as inactive or inconclusive.

SMILES	IL-1B inflam inh	TDP1 block	TGFb SMAD3 inh	HepG2 viability	TDP1 cell CPT	TDP1 cell noCPT
CN(C)c1cccc(C(=O)Nc2nc3ccccc3[nH]2)c1	?	5%	2%	-12%	?	12µM*
CC1CC(OC(=O)C(O)c2ccccc2)CC(C)(C)C1 (stereo not drawn)	/	4%	/	/	?	7.5µM*
O=C1CSc2ccc(C(=O)NCCc3ccc(Cl)cc3Cl)cc2N1	-5	3%	-17%	-34%	?	15µM*
CCOc1ccc(S(=O)(=O)N2CCN(C(=O)c3cc4ccccc4o3)CC2)cc1	?	1%	?	-6%	21µM*	21µM*
CCn1c(NCc2cc(Cl)ccc2O)nc2ccccc21	-30	/	-27%	-19%	?	?
CC(C)CC1NC(=O)c2cc3ccccc3cc2-n2c1nc1cc(Cl)ccc1c2=O (stereo not drawn)	73	/	12%	-5%	?	18µM*
O=C(C[n+]1cc(Br)cc(Br)c1)c1ccc2c(c1)CCCC2	/	/	-13%	1%	?	?
CCCCN(CC)CCNC(=O)c1cc2c(=O)n(C)c3ccccc3c2n1C	-80*	-4%	-2%	-27%	18µM*	15µM*
COc1ccc(CC(=O)Nc2cc(S(=O)(=O)N3CCCCC3)ccc2C)cc1OC	27	5%	?	-29%	?	18µM*
CCOC(=O)c1sc2cccc(F)c2c1S(=O)(=O)N1CCN(c2cccc(Cl)c2)CC1	/	-1%	-15%	-11%	?	?
COc1ccccc1S(=O)(=O)Cc1ccc(C(=O)N2CCOCC2)o1	3	0%	0%	14%	-2%	-14%
COC(=O)c1ccc(CSc2nnc(CS(=O)Cc3ccc(Br)cc3)n2-c2ccccc2)cc1 (stereo not drawn)	-11	8%	?	-39%	7.3µM*	13µM*
CCN1C/C(=C\c2cc(OC)c(OC)c(OC)c2)C2=NN(c3ccccc3)C(c3cc(OC)c(OC)c(OC)c3)C2C1 (stereo not drawn)	17	/	-9%	10%	6.5µM*	5.8µM*
Cc1ccc(Cl)cc1N1CCN(C(=S)NCCc2ccccc2)CC1	6	-3%	?	-37%	?	?
Cc1cccc(CN2CCC(C(=O)Nc3cccc(-c4cccc(F)c4)c3)CC2)n1	?	2%	?	-38%	8.2µM*	2.9µM*
Cc1ccccc1NC(=O)CCC(=O)N1CCSc2ccccc21	/	5%	?	-28%	-27%	?
COc1ccc2c(c1)c(C(=O)CN1CCOCC1)c(C)n2C	20	10%	14%	22%	-1%	-22%
CCCSc1ncc(Cl)c(C(=O)N(Cc2ccc(Cl)cc2)Cc2ccco2)n1	/	-9%	/	-20%	?	?
C/C(=N\NC(N)=O)c1ccc(Cl)s1	14	5%	11%	2%	1%	4%
COC(=O)c1cn(CCOc2ccccc2OC)c2ccccc12	-4	5%	?	-7%	18µM*	15µM*
CC1Cc2c(-c3ccccc3)nc3c(c2CO1)CN(CCOc1ccccc1)CC3 (stereo not drawn)	/	9%[21 µM]	/	/	/	/
Cc1cc2nc(-c3cccc(NC(=O)COc4ccc(C(C)C)cc4)c3)oc2cc1C	/	3%	11%	11%	21µM*	16µM*
CCCCNS(=O)(=O)c1ccc2nc(-c3cccnc3)cc(C(=O)NCCCOC(C)C)c2c1	/	3%	-6%	-35%	-29%	?
CN(C)C(CNC(=O)CSc1nc2sc3c(c2c(=O)n1C)CCCC3)c1ccccc1 (stereo not drawn)	-1	3%	-16%	-34%	23µM*	21µM*
COc1cccc(C(=O)C2CCCN(Cc3cccc(OCCO)c3)C2)c1 (stereo not drawn)	-2	/	3%	-11%	17%	-17%
SMILES	IL-1B inflam inh	TDP1 block	TGFb SMAD3 inh	HepG2 viability	TDP1 cell CPT	TDP1 cell noCPT
CC(C)N(C(=S)Nc1cccc(S(=O)(=O)N(C)C)c1)c1ccccc1	17	/	-14%	1%	?	?
O=S(=O)(/N=C(/Sc1ccccc1)c1ccccc1)c1ccccc1	-104*	8%	-2%	-22%	8.2µM*	15µM*
COc1ccc2o/c(=N\O)c(C(=O)Nc3ccccc3OC)cc2c1	-14	7%	2%	1%	3.7µM*	5.8µM*
O=C(CSc1nc(O)c(C2CCCCC2)c(=O)[nH]1)Nc1ccc(F)cc1	-15	11%	12%	5%	-5%	-8%
C[C@]1(C(=O)NCC2CC2)C=C[C@@H](Cc2ccccc2)N1C(=O)c1ccccc1	/	9%	/	/	/	/
CCOc1cccc(/C=N/NC(=O)c2cc(-c3cccn3C)n[nH]2)c1O	118	11%	-1%	-25%	5.8µM*	9.2µM*
O=C(Nc1ccccc1N1CCCCC1)c1ccc(F)cc1	23	?	?	-13%	?	?
COc1ccc(-c2cc3ccc(OC)cc3cn2)cc1	57	1%	-26%	4%	?	?
Cc1ccc2nc(SCC(=O)Nc3ccccc3N3CCOCC3)c(C#N)cc2c1	-3	3%	-8%	-13%	4.6µM*	3.3µM*
Cc1ccc(CNC(=O)Cc2ccc(-c3ccccc3)cc2)cc1	74	3%	-20%	-22%	1µM*	0.58µM*
COCC(=O)N1CCC2(CCN(Cc3ccc(C#N)cc3)CC2)CC1	/	/	/	/	11%	-13%
Cc1ccc(CCNc2ncnc3onc(-c4ccc(Cl)cc4)c23)cc1	/	4%	25%	7%	?	26µM*
Cc1ccc(N(Cc2ccccc2)C(=O)c2ccc(F)c(S(=O)(=O)N3CCOCC3)c2)cc1	9	6%	0%	5%	?	23µM*
C=CCN=C1NN=C(c2cc(C)n(CCOC)c2C)CS1	-13	5%	-4%	-5%	-7%	-2%
CCCCCn1c(=O)[nH]c2cc(C(=O)N3CCN(c4cccc(OC)c4)CC3)ccc2c1=O	/	-3%	?	-3%	23µM*	15µM*
